From PubChem BioAssay
In the library only some 7.4% were active in any assay of this set; here they are far more common.
ELG1 genotoxic: qHTS screen for small molecules that induce genotoxicity in human embryonic kidney (HEK293T) cells expressing luciferase-tagged ELG1; HEK293T ELG1-luciferase reporter, luminescence, 16 h; Potency, µM (top dose mostly 46 µM), most hits filed as activators; 330,000 compounds, 1.3% hits; AID 504466, 2011; also: nearly all actives have a fitted effect of over 60% in size
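Luminescence read-out: rising ELG1-luciferase signal, reflecting elevated ELG1 protein under genetic stress, flags genotoxic compounds. Cells were treated for 16 hr at 37 °C before ONE-Glo detection.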
NPC1 promoter act: qHTS Assay for NPC1 Promoter Activators; Huh7 NPC1 promoter luciferase reporter, 24 h; Potency, µM (doses to about 9.22 µM), hits mostly activators; 320,000 compounds, 2.4% hits; AID 485313, 2010; also: nearly all actives have a fitted effect of over 60% in size
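Quantitative HTS used a cell-based reporter: Huh7 cells stably bearing the NPC1 promoter upstream of luciferase were treated with compounds for 24 h, and promoter activation was read as luminescence.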
SMN2 splice up: qHTS Assay for Enhancers of SMN2 Splice Variant Expression. Potency, µM (series often up to 46.1 µM), actives largely listed as activators. 210,000 compounds, 2.8% hits. HEK293 SMN2-luciferase splicing reporter, luminescence, 30-36 h; also: nearly all actives have a fitted effect of over 55% in size
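HEK293 cells carry an SMN2 minigene-luciferase reporter in which exon 7 inclusion puts luciferase in frame. Cells were seeded at 2000 cells/well, attached for 10-12 hours, then exposed to compounds for 30-36 hours at 37C before ONE-Glo luminescence.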
FLuc counter: qHTS profiling assay for firefly luciferase inhibitor/activator using purifed enzyme and Km concentrations of substrates (counterscreen for miR-21 project). Potency, µM (doses to about 57.5 µM), actives largely listed as inhibitors. 360,000 compounds, 6.9% hits. purified FLuc, Km substrates, luminescence inhibition; also: nearly all actives have a fitted effect of over 55% in size
Target sequence (P08659 whole entry, looked up): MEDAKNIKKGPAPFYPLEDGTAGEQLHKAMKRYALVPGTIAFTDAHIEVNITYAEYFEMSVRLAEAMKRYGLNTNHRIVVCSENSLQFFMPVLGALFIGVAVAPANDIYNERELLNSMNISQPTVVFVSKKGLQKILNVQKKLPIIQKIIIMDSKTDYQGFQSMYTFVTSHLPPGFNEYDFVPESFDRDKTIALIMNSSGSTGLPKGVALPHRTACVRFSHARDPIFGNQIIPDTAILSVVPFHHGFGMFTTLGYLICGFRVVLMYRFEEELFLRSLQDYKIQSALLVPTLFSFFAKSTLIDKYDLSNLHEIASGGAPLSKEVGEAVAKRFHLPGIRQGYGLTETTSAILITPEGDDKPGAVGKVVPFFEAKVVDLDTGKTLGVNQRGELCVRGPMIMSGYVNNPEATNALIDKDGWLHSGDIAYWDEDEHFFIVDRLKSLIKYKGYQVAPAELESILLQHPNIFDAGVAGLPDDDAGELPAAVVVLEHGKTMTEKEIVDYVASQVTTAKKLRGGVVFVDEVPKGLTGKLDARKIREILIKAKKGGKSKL
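Purified P. pyralis luciferase (10nM final) with 10uM D-luciferin and 10uM ATP (Km levels) in 50mM Tris acetate pH 7.5, 10mM Mg acetate, 0.01% Tween-20, 0.05% BSA; qHTS 6-point titration, ~60 µM downward; luminescence read.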
Rab9 prom act: qHTS Assay for Rab9 Promoter Activators | Huh7 Rab9 promoter-luciferase reporter, luminescence, 24 h | Potency, µM (highest dose often 9.22 µM), actives largely listed as activators | 320,000 compounds, 2.8% hits; also: nearly all actives have a fitted effect of over 60% in size
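Measured in stably transfected Huh7 cells bearing a Rab9 promoter–luciferase construct: 24 h compound treatment at 37 °C, followed by luminescence detection.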
Each line names hits and unclear results; the compound was inactive in the other large screens. Calls follow the shape of the dose curve; as a rule, active = well fitted curve in the direction sought with a large enough effect; inconclusive = small, poorly fitted or top-dose-only effect, or another doubt; inactive = no such curve, though single readings can be large; an effect the other way counts as inactive or inconclusive.

Cc1ccc(C(=O)N/N=C\c2ccc(OC(=O)c3cccs3)cc2)cn1	none
O=C1OC(C(=O)Nc2ccccc2)Cc2ccccc21 (stereo not given)	FLuc counter 17µM, Rab9 prom act inconclusive
COc1ccc(S(=O)(=O)Nc2cc(C)ccn2)cc1	none
Nc1nc2c(ncn2C2CC(O)C(CO)O2)c(=O)[nH]1 (stereo not given)	none (no result: ELG1 genotoxic, NPC1 promoter act, FLuc counter, Rab9 prom act)
COc1cc(NC(=O)c2noc3c2CCc2ccccc2-3)cc(OC)c1OC	FLuc counter inconclusive (no result: ELG1 genotoxic, NPC1 promoter act, Rab9 prom act)
CCOc1ccc(Nc2nc3ccccc3n3cnnc23)cc1	FLuc counter 13µM (no result: SMN2 splice up)
CCCC(NC(=O)CCc1c(C)c2cc3c4c(oc3c(C)c2oc1=O)CCCC4)C(=O)O (stereo not given)	FLuc counter inconclusive (no result: SMN2 splice up)
CC(C)(C)c1ccc(C2=NC(=O)C(CC(=O)O)S2)cc1 (stereo not given)	FLuc counter 1.7µM (no result: SMN2 splice up)
CCc1ccc2oc(C(=O)Nc3cc(Cl)ccc3OC)cc(=O)c2c1	none (no result: ELG1 genotoxic, NPC1 promoter act, Rab9 prom act)
Cc1nc2nc(-c3cccnc3)[nH]n2c(=O)c1Cc1ccccc1	FLuc counter inconclusive
O=C(c1cn(-c2ccccc2)nc1-c1ccccc1)N1CCN(c2ccccn2)CC1	FLuc counter 11µM
COc1cccc(OCc2cc(/C=N/Nc3ccc(C(=O)O)cc3)ccc2OC)c1	ELG1 genotoxic 4.61µM, FLuc counter 6.75µM, Rab9 prom act inconclusive (no result: SMN2 splice up)
O=C1CCC(=O)N1c1ccc(-c2nc3ccccc3s2)cc1	ELG1 genotoxic inconclusive, NPC1 promoter act 0.447µM, SMN2 splice up 10µM, FLuc counter 0.536µM, Rab9 prom act 0.355µM
CCC(=O)Nc1nc(C)c(-c2csc(Nc3ccccn3)n2)s1	NPC1 promoter act inconclusive, FLuc counter 16.9µM, Rab9 prom act inconclusive
O=C(CN1C(=O)NC2(CCCCCC2)C1=O)c1ccc(F)cc1	none (no result: SMN2 splice up)
O=C(CCCC(=O)OCC(=O)c1cccs1)Nc1ccc(Oc2ccccc2)cc1	FLuc counter 21µM
O=C(Nc1ccccc1C(=O)N/N=C/c1ccco1)c1ccccc1	FLuc counter 21.3µM
O=C(CNc1ccccc1)N/N=C/c1cn(-c2ccccc2)nc1-c1ccccc1	none
O=C(CSc1ncccn1)NC(=O)Nc1ccc2c(c1)OCCO2	FLuc counter 24µM
CC(C)C(NC(=O)c1ccco1)C(=O)NC1CCCCCC1 (stereo not given)	none (no result: SMN2 splice up)
COc1cc(/C=N/NC(=O)c2ccc(N)cc2)ccc1OC(=O)c1cccc(C)c1	none (no result: SMN2 splice up)
O=C(CSc1ccccn1)Nc1ccc2c(c1)C(=O)c1ccccc1C2=O	ELG1 genotoxic 16µM, NPC1 promoter act 2.8µM, SMN2 splice up 10µM, FLuc counter inconclusive, Rab9 prom act 4µM
COc1ccc(-c2noc(-c3ccoc3C)n2)cc1OC	none (no result: SMN2 splice up)
CC(C)(C)C(=O)O/N=C(\N)c1ccc(-c2csnn2)cc1	ELG1 genotoxic inconclusive, NPC1 promoter act 2.82µM, FLuc counter 7.57µM, Rab9 prom act 4.47µM (no result: SMN2 splice up)
OC[C@H]1O[C@@H](Oc2cc(O)cc(/C=C/c3ccc(O)cc3)c2)[C@H](O)[C@@H](O)[C@@H]1O	FLuc counter 19µM (no result: ELG1 genotoxic, SMN2 splice up)
CCc1nnc2c3ccccc3nc(Nc3ccc(F)c(Cl)c3)n12	none (no result: ELG1 genotoxic, NPC1 promoter act, Rab9 prom act)
O=C(Nc1ccc(Br)cc1)N1CCCCCC1	ELG1 genotoxic inconclusive, NPC1 promoter act inconclusive, FLuc counter 10.7µM, Rab9 prom act 2.24µM (no result: SMN2 splice up)
CC(C)(C)C(=O)Nc1nc(-c2ccccc2)ns1	NPC1 promoter act 0.5µM, SMN2 splice up 1.6µM, FLuc counter 5.4µM, Rab9 prom act 0.63µM
COc1cc(C(=O)Nc2ccccn2)cc(OC)c1OC	none
Cn1c(=O)c(=O)n(C)c2cc(N3CCCC3)c(NC(=O)c3ccccc3F)cc21	none (no result: ELG1 genotoxic, NPC1 promoter act, Rab9 prom act)
O=C(O)CSc1cc(C(=O)c2ccccc2O)cn2c(=O)c3c4c(sc3nc12)CCCC4	FLuc counter 4.26µM (no result: SMN2 splice up)
COCCCNc1oc(/C=C/c2cc(OC)c(OC)c(OC)c2)nc1C#N	SMN2 splice up inconclusive (no result: ELG1 genotoxic, NPC1 promoter act, Rab9 prom act)
CCOC(=O)COc1ccc2c(=O)c(-c3ccccc3)coc2c1	FLuc counter 17µM (no result: SMN2 splice up)
CC(=O)Nc1cccc(NC(=O)CSc2nnc(NC(=O)c3ccco3)s2)c1	FLuc counter 19µM (no result: SMN2 splice up)
CC1CC1C(=O)Nc1nc2ccc(S(C)(=O)=O)cc2s1 (stereo not given)	none (no result: SMN2 splice up)
